Counter-ions that a name gives are not always drawn. ± gives the standard deviation of the averaged measurements.
What was measured:
[1] = tested on: Saccharomyces cerevisiae BY4741 SeMeCo community; test: mean cell size (pixel area) (pixels); higher = larger cells; details: 10 µM; 24 h; SM minimal medium
Outline: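 A Saccharomyces cerevisiae BY4741 community carrying four plasmids, each with a fluorescent marker and each complementing one auxotrophy, was exposed for 24 h to drug at a final 10 µM in SM medium in acoustically predosed 384-well plates. The overnight preculture (OD600 = 1.0) was diluted to OD600 = 0.3 before 70 µl was added per well. Cells were then fixed with paraformaldehyde, imaged by automated confocal microscopy and analysed in Harmony to derive mean cell pixel area per well, averaged over 3 replicates. Same SeMeCo high-content imaging drug screen: Selleck FDA-approved drugs at 10 µM, 24 h in SM medium, 384-well plates, 3 replicates.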

[2] = tested on: Saccharomyces cerevisiae BY4741 SeMeCo community; test: z-score of prototroph abundance vs DMSO median; higher = larger share of this subpopulation than in DMSO controls; details: 10 µM; 24 h; SM minimal medium; subpopulation (auxotrophy): Prototroph
Outline: (§1)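 A Saccharomyces cerevisiae BY4741 community carried four plasmids, each restoring one auxotrophy and encoding a distinct fluorescent protein. It was pre-grown overnight to OD600 1.0, diluted to 0.3, and 70 µl was added to 384-well plates acoustically predosed with library drugs (10 µM final), then grown 24 h in minimal SM medium. Cells were paraformaldehyde-fixed and imaged by automated confocal microscopy, with single-auxotroph fluorescent strains setting thresholds and autofluorescence correction. Each subpopulation's abundance was scored as a z-score against the vehicle-well median.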

[3] = tested on: Saccharomyces cerevisiae BY4741 SeMeCo community; test: z-score of subpopulation abundance vs DMSO median, subpopulation auxotrophic for M; higher = larger share of this subpopulation than in DMSO controls; details: 10 µM; 24 h; SM minimal medium; subpopulation (auxotrophy): M
Outline: as §1

[4] = tested on: Saccharomyces cerevisiae BY4741 SeMeCo community; test: z-score of subpopulation abundance vs DMSO median, subpopulation auxotrophic for L; higher = larger share of this subpopulation than in DMSO controls; details: 10 µM; 24 h; SM minimal medium; subpopulation (auxotrophy): L
Outline: as §1

[5] = tested on: Saccharomyces cerevisiae BY4741 SeMeCo community; test: z-score of subpopulation abundance vs DMSO median, subpopulation auxotrophic for U; higher = larger share of this subpopulation than in DMSO controls; details: 10 µM; 24 h; SM minimal medium; subpopulation (auxotrophy): U
Outline: as §1

[6] = tested on: Saccharomyces cerevisiae BY4741 SeMeCo community; test: z-score of subpopulation abundance vs DMSO median, subpopulation auxotrophic for H; higher = larger share of this subpopulation than in DMSO controls; details: 10 µM; 24 h; SM minimal medium; subpopulation (auxotrophy): H
Outline: as §1

[7] = tested on: Saccharomyces cerevisiae BY4741 SeMeCo community; test: z-score of subpopulation abundance vs DMSO median, subpopulation auxotrophic for LU; higher = larger share of this subpopulation than in DMSO controls; details: 10 µM; 24 h; SM minimal medium; subpopulation (auxotrophy): LU
Outline: as §1

[8] = tested on: Saccharomyces cerevisiae BY4741 SeMeCo community; test: z-score of subpopulation abundance vs DMSO median, subpopulation auxotrophic for LM; higher = larger share of this subpopulation than in DMSO controls; details: 10 µM; 24 h; SM minimal medium; subpopulation (auxotrophy): LM
Outline: as §1

[9] = tested on: Saccharomyces cerevisiae BY4741 SeMeCo community; test: z-score of subpopulation abundance vs DMSO median, subpopulation auxotrophic for HU; higher = larger share of this subpopulation than in DMSO controls; details: 10 µM; 24 h; SM minimal medium; subpopulation (auxotrophy): HU
Outline: as §1

[10] = tested on: Saccharomyces cerevisiae BY4741 SeMeCo community; test: z-score of subpopulation abundance vs DMSO median, subpopulation auxotrophic for UM; higher = larger share of this subpopulation than in DMSO controls; details: 10 µM; 24 h; SM minimal medium; subpopulation (auxotrophy): UM
Outline: as §1

[11] = tested on: Saccharomyces cerevisiae BY4741 SeMeCo community; test: z-score of subpopulation abundance vs DMSO median, subpopulation auxotrophic for HL; higher = larger share of this subpopulation than in DMSO controls; details: 10 µM; 24 h; SM minimal medium; subpopulation (auxotrophy): HL
Outline: as §1

[12] = tested on: Saccharomyces cerevisiae BY4741 SeMeCo community; test: z-score of subpopulation abundance vs DMSO median, subpopulation auxotrophic for HLU; higher = larger share of this subpopulation than in DMSO controls; details: 10 µM; 24 h; SM minimal medium; subpopulation (auxotrophy): HLU
Outline: as §1

[13] = tested on: Saccharomyces cerevisiae BY4741 SeMeCo community; test: z-score of subpopulation abundance vs DMSO median, subpopulation auxotrophic for HLM; higher = larger share of this subpopulation than in DMSO controls; details: 10 µM; 24 h; SM minimal medium; subpopulation (auxotrophy): HLM
Outline: as §1

[14] = tested on: Saccharomyces cerevisiae BY4741 SeMeCo community; test: z-score of subpopulation abundance vs DMSO median, subpopulation auxotrophic for HUM; higher = larger share of this subpopulation than in DMSO controls; details: 10 µM; 24 h; SM minimal medium; subpopulation (auxotrophy): HUM
Outline: as §1

[15] = tested on: Saccharomyces cerevisiae BY4741 SeMeCo community; test: z-score of subpopulation abundance vs DMSO median, subpopulation auxotrophic for LUM; higher = larger share of this subpopulation than in DMSO controls; details: 10 µM; 24 h; SM minimal medium; subpopulation (auxotrophy): LUM
Outline: as §1

[16] = tested on: Saccharomyces cerevisiae BY4741 SeMeCo community; test: z-score of subpopulation abundance vs DMSO median, subpopulation auxotrophic for HLUM; higher = larger share of this subpopulation than in DMSO controls; details: 10 µM; 24 h; SM minimal medium; subpopulation (auxotrophy): HLUM
Outline: as §1

[17] = tested on: Saccharomyces cerevisiae BY4741 SeMeCo community; test: z-score of subpopulation abundance vs DMSO median, subpopulation auxotrophic for HM; higher = larger share of this subpopulation than in DMSO controls; details: 10 µM; 24 h; SM minimal medium; subpopulation (auxotrophy): HM
Outline: as §1

SMILES | mean cell size [1] | z-score of prototroph abundance [2] | z-score of subpopulation abundance [3] | z-score of subpopulation abundance [4] | z-score of subpopulation abundance [5] | z-score of subpopulation abundance [6] | z-score of subpopulation abundance [7] | z-score of subpopulation abundance [8] | z-score of subpopulation abundance [9] | z-score of subpopulation abundance [10] | z-score of subpopulation abundance [11] | z-score of subpopulation abundance [12] | z-score of subpopulation abundance [13] | z-score of subpopulation abundance [14] | z-score of subpopulation abundance [15] | z-score of subpopulation abundance [16] | z-score of subpopulation abundance [17]
Nc1c(CC(=O)O)cccc1C(=O)c1ccc(Br)cc1 [Bromfenac Sodium] | 12.5 ± 0.043 | -0.27 | 0.38 | -0.45 | 0.73 | -0.02 | -0.11 | -0.28 | 0.19 | 0.59 | -0.68 | -0.92 | -0.09 | 0.05 | 0.39 | 0.3 | 
CCCNC(C)C(=O)Nc1ccccc1C (centres undefined) [Prilocaine hydrochloride] | 12.28 ± 0.063 | -0.24 | -0.36 | 0.41 | 0.86 | -0.67 | 1.11 | 0.83 | 0.08 | 0.54 | 0.03 | -0.01 | -0.05 | -0.27 | 0.73 |  | -0.46
CN(Cc1cnc2nc(N)nc(N)c2n1)c1ccc(C(=O)N[C@@H](CCC(=O)O)C(=O)O)cc1 [Methotrexate disodium] | 15.01 ± 0.07 | 0.74 | -6.18 | -0.58 | -4.34 | 15.3 | -3.33 | -1.46 | -1.36 | -5.52 | 10.8 | 0.91 | 14.3 | -2.01 | -1.74 | 19.8 | 
COc1ccnc(C[S+]([O-])c2nc3cc(-n4cccc4)ccc3[nH]2)c1C (centres undefined) [Ilaprazole sodium] | 12.7 ± 0.23 | -0.81 | 1.1 | 1.32 | -1.54 | 5.12 | -0.87 | 1.43 | -0.9 | -1.01 | 6.22 | 2.72 | 3.01 | 0.43 |  |  | 1.14
O=C1N=C(O)NC1(c1ccccc1)c1ccccc1 [Phenytoin Sodium] | 12.527 ± 0.0075 |  | -0.37 | 0.11 | 1.21 |  | 0.96 | -0.6 | -0.05 | 0.67 | -0.83 | 0.17 | 0.15 | 0.83 | -0.31 |  | -1.02
CN[C@@H]1[C@H](O[C@H]2[C@H](O[C@H]3[C@H](O)[C@@H](O)[C@H](N=C(N)N)[C@@H](O)[C@@H]3N=C(N)N)O[C@@H](C)[C@]2(O)C=O)O[C@@H](CO)[C@H](O)[C@H]1O [Streptomycin sulfate] | 11.99 ± 0.031 | 0.05 | -0.43 | -1.14 | 1.16 | 0.36 | -0.25 | -0.12 | 0.65 | 0.8 | -0.36 | -0.4 | -0.57 | 0.39 | -0.33 | -0.41 | 
Cc1ccc(-c2cc(C(F)(F)F)nn2-c2ccc(S(N)(=O)=O)cc2)cc1 [Celecoxib] | 12.5 ± 0.15 | 0.84 | -0.11 | 0.82 | -0.79 | 0.01 | -0.19 | -0.61 | -0.62 | -0.75 | -0.61 | -0.86 | -0.37 | -0.8 | -0.48 | -0.44 | 
